Assay results reported in PubChem BioAssay (NCI).
The panel holds about 79,000 compounds, 15% with a hit somewhere; the sample as a whole holds those more often. Calls of active or inactive are those of the source. Rule as the data show it: active = growth inhibition above about 70%; inactive = the rest.

How the values were obtained:
[1] = NCI Yeast Anticancer Drug Screen. Data for the rad50 strain (AID 155);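 also: 0% = growth of vehicle-only cultures of the same strain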; conditions: S. cerevisiae rad50 strain growth inhibition, stronger effect = higher value
Summary of the method: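 DNA repair mutant yeast, compound exposure, growth read-out; inhibition is taken relative to vehicle.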

[2] = NCI Yeast Anticancer Drug Screen. Data for the mec2-1 strain (AID 157); conditions: S. cerevisiae mec2-1 strain, stronger effect = higher value
Summary of the method: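 Test agents were screened against the mec2-1 yeast strain, with defined DNA repair or cell cycle alteration. Growth was scored as inhibition against vehicle-only controls.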

[3] = NCI Yeast Anticancer Drug Screen. Data for the sgs1 mgt1 strain (AID 161);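 also: 0% = growth of cultures given vehicle only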; conditions: S. cerevisiae sgs1 mgt1 strain, stronger effect = higher value
Summary of the method: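 Inhibition of yeast growth, normalised to vehicle-treated controls, is reported for a strain bearing genetic alterations in DNA damage repair.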

[4] = NCI Yeast Anticancer Drug Screen. Data for the cln2 rad14 strain (AID 165);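 also: 0% = growth equal to vehicle treated cultures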; conditions: S. cerevisiae cln2 rad14 strain, stronger effect = higher value
Summary of the method: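 Growth of compound-exposed yeast (cln2 rad14 genotype) measured and expressed as inhibition relative to vehicle.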

[5] = NCI Yeast Anticancer Drug Screen. Data for the bub3 strain (AID 167); conditions: S. cerevisiae bub3 mutant strain, stronger effect = higher value
Summary of the method: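 In this screen, a yeast mutant lacking normal mitotic checkpoint function is challenged with compound. Relative growth versus vehicle gives the inhibition value.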

[6] = NCI Yeast Anticancer Drug Screen. Data for the mlh1 rad18 strain (AID 175); conditions: S. cerevisiae mlh1 rad18 strain growth inhibition, stronger effect = higher value
Summary of the method: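 In this whole-cell yeast screen, a strain with altered DNA damage repair is challenged with compound, and its growth is measured against matched vehicle-treated controls.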

[7] = at 5.0 µM (retest, dose inferred, filed as 0.5)
[8] = at 50.0 µM (retest, dose inferred, filed as 5.0)

Measured: growth inhibition

O=C(NCc1ccccc1)C1C(=O)N(Cc2ccccc2)C(=O)/C1=N/O (stereo not given)
inactive: [1]; [7] -16% | [1]; [8] -1% | [1]; at 50.0 µM -17.1% | [2]; [7] 2% | [2]; [8] 1% | [2]; at 50.0 µM 16.8% | [3]; [7] -14% | [3]; [8] -22% | [3]; at 50.0 µM 35.2% | [4]; [7] -4% | [4]; [8] -1% | [4]; at 50.0 µM -22.5% | [5]; [7] 2% | [5]; [8] -1% | [5]; at 50.0 µM 31.6% | [6]; [7] -2% | [6]; [8] -3% | [6]; at 50.0 µM 12.8%

CCC[N+]1=C(/C=C/c2cc(C)c3cccnc3c2O)C(C)(C)c2ccccc21
active: [1]; [8] 94% | [1]; at 50.0 µM 93.7% | [2]; [8] 95% | [2]; at 50.0 µM 90.3% | [3]; [8] 93% | [3]; at 50.0 µM 86.5% | [4]; [8] 90% | [4]; at 50.0 µM 81.8% | [5]; [8] 93% | [5]; at 50.0 µM 92% | [6]; [8] 93% | [6]; at 50.0 µM 93%
inactive: [1]; [7] 12% | [2]; [7] 27% | [3]; [7] 7% | [4]; [7] -7% | [5]; [7] 4% | [6]; [7] 19%

CC(C)(CN1CCCCC1)C(/C=C/c1ccc(Cl)c(Cl)c1)=N\NC(=O)N/N=C(/C=C/c1ccc(Cl)c(Cl)c1)C(C)(C)CN1CCCCC1
active: [1]; [8] 98% | [1]; at 50.0 µM 90.5% | [2]; [8] 99% | [2]; at 50.0 µM 93.3% | [3]; [8] 99% | [3]; at 50.0 µM 92.8% | [4]; [8] 98% | [4]; at 50.0 µM 91.2% | [5]; at 50.0 µM 91.8% | [6]; [8] 99% | [6]; at 50.0 µM 90%
inactive: [1]; [7] 42% | [2]; [7] 29% | [3]; [7] 41% | [4]; [7] 31% | [5]; [7] 39% | [5]; [8] 67% | [6]; [7] 56%

CN(C)c1ccc(/C=C/C(=O)c2ccc([N+](=O)[O-])cc2)cc1
inactive: [1]; [7] 38% | [1]; [8] 48% | [1]; at 50.0 µM -21.7% | [2]; [7] 45% | [2]; [8] 42% | [2]; at 50.0 µM -16% | [3]; [7] -9% | [3]; [8] 24% | [3]; at 50.0 µM -16.7% | [4]; [7] 24% | [4]; [8] 41% | [4]; at 50.0 µM -4.5% | [5]; [7] 21% | [5]; [8] 23% | [5]; at 50.0 µM -13.4% | [6]; [7] 34% | [6]; [8] 45% | [6]; at 50.0 µM -47.2%

ClC1=C(Cl)C(Cl)(C(Cl)(Cl)Cl)C(Cl)=C1Cl
active: [1]; [7] 99% | [1]; [8] 98% | [1]; at 50.0 µM 99.6% | [2]; [7] 100% | [2]; [8] 99% | [2]; at 50.0 µM 99.6% | [3]; [7] 99% | [3]; [8] 98% | [3]; at 50.0 µM 99.7% | [4]; [7] 99% | [4]; [8] 98% | [4]; at 50.0 µM 99.4% | [5]; [7] 99% | [5]; [8] 98% | [5]; at 50.0 µM 99.7% | [6]; [7] 99% | [6]; [8] 98% | [6]; at 50.0 µM 99.4%

C=C(CN(C)C)C(=O)c1ccc(Oc2ccccc2)cc1
active: [1]; [7] 99% | [1]; [8] 100% | [1]; at 50.0 µM 99.2% | [2]; [7] 99% | [2]; [8] 100% | [2]; at 50.0 µM 99.4% | [3]; [7] 99% | [3]; [8] 100% | [4]; [7] 71% | [4]; [8] 99% | [4]; at 50.0 µM 99.4% | [5]; [7] 99% | [5]; [8] 100% | [5]; at 50.0 µM 98.8% | [6]; [7] 98% | [6]; [8] 100% | [6]; at 50.0 µM 99.5%
inactive: [3]; at 50.0 µM 59.5%

COc1ccc(C(C)c2cc3c(cc2O)OCO3)cc1 (stereo not given)
inactive: [1]; [7] 7% | [2]; [7] -8% | [2]; [8] 48% | [3]; [7] -3% | [3]; [8] 56% | [4]; [7] -23% | [4]; [8] 58% | [5]; [7] -22% | [6]; [7] 7%
active: [1]; [8] 99% | [1]; at 50.0 µM 98.5% | [2]; at 50.0 µM 98.7% | [3]; at 50.0 µM 98.8% | [4]; at 50.0 µM 97.1% | [5]; [8] 76% | [5]; at 50.0 µM 98.5% | [6]; [8] 97% | [6]; at 50.0 µM 98%

CCCCCCCCCCCC(O)=C1C(=O)CC(O)CC1=O (stereo not given)
inactive: [1]; [7] 33% | [2]; [7] 25% | [3]; [7] 48% | [4]; [7] 40% | [5]; [7] 42% | [6]; [7] 46%
active: [1]; [8] 88% | [1]; at 50.0 µM 88.3% | [2]; [8] 97% | [2]; at 50.0 µM 91.6% | [3]; [8] 98% | [3]; at 50.0 µM 91% | [4]; [8] 91% | [4]; at 50.0 µM 90.3% | [5]; [8] 97% | [5]; at 50.0 µM 89.7% | [6]; [8] 96% | [6]; at 50.0 µM 82.8%

N#Cc1c(-c2ccc(Cl)cc2)c2c(n(C3OC(CO)C(O)C(O)C3O)c1=S)CCCC2 (stereo not given)
active: [1]; [8] 88% | [2]; [8] 77% | [3]; [8] 96% | [4]; [8] 86% | [5]; [8] 96% | [6]; [8] 96%
inactive: [1]; [7] -3% | [1]; at 50.0 µM 9.95% | [2]; [7] -2% | [2]; at 50.0 µM 10.5% | [3]; [7] -1% | [3]; at 50.0 µM -8.85% | [4]; [7] 3% | [4]; at 50.0 µM 31.2% | [5]; [7] 3% | [5]; at 50.0 µM 1% | [6]; [7] -2% | [6]; at 50.0 µM 14.9%

OC(Cc1ccc(Br)cc1)CN1CCC(c2ccccc2)CC1 (stereo not given)
active: [1]; [7] 98% | [1]; [8] 98% | [1]; at 50.0 µM 83.9% | [2]; [7] 71% | [2]; [8] 71% | [2]; at 50.0 µM 74.5% | [3]; [7] 97% | [3]; [8] 97% | [3]; at 50.0 µM 82.8% | [4]; [7] 87% | [4]; [8] 87% | [4]; at 50.0 µM 78.9% | [5]; [7] 83% | [5]; [8] 83% | [5]; at 50.0 µM 87.8% | [6]; [7] 88% | [6]; [8] 88% | [6]; at 50.0 µM 79%
